Records with an inconclusive call do not appear. Calls of active or inactive are those of the source. How the source made its calls: active means hit-call score of the fitted dose curve at least 0.9, where 1 is the maximum; inconclusive means response in the unintended direction; inactive means score below 0.9.
Assays:
[1] = ArunA_Migration_hNC: ArunA Biomedical's Oris Neural Crest (hNC) Cell Migration Assay (AID 2283755)
Summary of the method: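 Calcein-AM fluorescence (ex494 nm/em 517 nm) in the stopper-defined detection zone quantifies migration of hNC cells after 72 h chemical exposure; 60,000 cells/well plated on Matrigel with LIF and bFGF, 16 h pre-incubation. DMSO baseline.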

[2] = ArunA_NOG_NucleusCount: ArunA Biomedical's Neurite Outgrowth (NOG) Assay for Nucleus Count (AID 2283756)
Summary of the method: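 Viable neuron count, from Hoechst nuclei passing size and intensity gates, imaged at 20x on differentiated H9-derived human neurons. Exposure lasted 48 h from seeding; activity was scored relative to DMSO.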

[3] = ArunA_NOG_BranchPointsPerNeurite: ArunA Biomedical's Neurite Outgrowth (NOG) Assay for Branch Points Per Neurite (AID 2283759)
Summary of the method: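 Automated image analysis traced neurites (processes >10 um) from valid cell bodies after Hoechst and βIII-tubulin staining. hNN cells from H9 embryonic stem cells, 48 h exposure. Fitted bidirectionally against DMSO.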

[4] = ACEA_AR_agonist_AUC_viability: ACEA Biosciences xCELLigence Real-Time Cell Analysis on Androgen Receptor Agonism for Viability (AID 2283775);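 on AC50: viability read 80 hours after compound addition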
Summary of the method: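 Viability endpoint from xCELLigence impedance in 22Rv1 prostate cells at 80 h. Eight-point series, 100 uM maximum final.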

[5] = ACEA_AR_antagonist_AUC_viability: ACEA Biosciences xCELLigence Real-Time Cell Analysis on Androgen Receptor Antagonism for Viability (AID 2283776);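 further: area under impedance growth curve at 80 h after dosing as viability; hits lower the growth signal relative to DMSO meaning cytotoxicity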
Summary of the method: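 22Rv1 human prostate cancer cells were seeded on electrode plates, monitored overnight, then exposed to eight 1:4 dilutions from 100 uM final. Impedance-based growth kinetics at 80 h gave an AUC viability endpoint normalized to DMSO.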

[6] = ACEA_ER_AUC_viability: ACEA Biosciences xCELLigence Real-Time Cell Analysis on Estrogen Receptor Agonism for Viability (AID 2283782);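 further: hit means loss of impedance signal meaning reduced cell growth or viability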
Summary of the method: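 Read-out: real-time electrical impedance (RT-CES) area under curve, loss of signal taken as reduced viability, normalized to DMSO baseline. T-47D cells, charcoal-stripped serum medium, compounds up to 100 uM final, continuous exposure, 80 h.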

[7] = tested on: zebrafish Androgen Receptor (AR), gene 100005148; assay: ATG_zfAR_XSP1: Attagene TRANS-FACTORIAL Multi-Species (XSP1) HepG2 Assay for zebrafish Androgen Receptor (AR) (AID 2283771)
Summary of the method: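 Gain-of-signal versus DMSO was measured as reporter transcripts quantified by RT-PCR, fluorescent labelling and capillary electrophoresis after 24 h chemical exposure. The cells were HepG2 expressing a chimeric zebrafish AR-GAL4, co-stimulated with 3 nM 6-alpha-fluorotestosterone.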

[8] = biological target: zebrafish Estrogen Receptor (ESR1), esr1 (gene 259252) (UniProt P57717); assay: ATG_zfER1_XSP1: Attagene TRANS-FACTORIAL Multi-Species (XSP1) HepG2 Assay for zebrafish Estrogen Receptor (ESR1) (AID 2283772)
Summary of the method: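 Exogenous chimeric receptor-GAL4 activity is measured in transiently transfected human HepG2 liver cells after 24 h compound exposure. Reporter transcripts are detected by RT-PCR and fluorescent capillary electrophoresis, analysed for signal gain relative to DMSO.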

[9] = tested on: zebrafish Estrogen Receptor (ESR2B), gene 317733; assay: ATG_zfER2b_XSP1: Attagene TRANS-FACTORIAL Multi-Species (XSP1) HepG2 Assay for zebrafish Estrogen Receptor (ESR2B) (AID 2283773)
Summary of the method: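 Multiplexed TRANS format in transfected HepG2 liver cells, chimeric NR-Gal4 from zebrafish ESR2B. 24 h dosing; medium contains 3 nM 6-alpha-fluorotestosterone. mRNA induction by RT-PCR/CE, positive direction vs DMSO.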

[10] = tested on: frog Estrogen Receptor (ESR2), gene 100174814; assay: ATG_frER2_XSP1: Attagene TRANS-FACTORIAL Multi-Species (XSP1) HepG2 Assay for frog Estrogen Receptor (ESR2) (AID 2283774)
Summary of the method: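 HepG2, transient MRTU transfection (GAL4-UAS reporters, exogenous NR-Gal4 chimeras); 24 h compound exposure; 3 nM 6α-fluorotestosterone co-added; total RNA → RT-PCR → 6-FAM primer extension → HpaI → CE. Positive direction vs DMSO.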

[11] = biological target: chicken Estrogen Receptor (ESR1), ESR1 (gene 396099) (UniProt P06212); assay: ATG_chERa_XSP1: Attagene TRANS-FACTORIAL Multi-Species (XSP1) HepG2 Assay for chicken Estrogen Receptor (ESR1) (AID 2283779)
Summary of the method: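 Read-out: fluorescent reporter mRNA fragments resolved by capillary electrophoresis after RT-PCR and HpaI digestion. Transfected HepG2 cells carried chimeric NR-Gal4 constructs, were dosed 24 h with 3 nM 6-alpha-fluorotestosterone added, and activity was fitted upward relative to DMSO.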

[12] = tested on: frog Estrogen Receptor (ESR1), gene 398734; assay: ATG_frER1_XSP1: Attagene TRANS-FACTORIAL Multi-Species (XSP1) HepG2 Assay for frog Estrogen Receptor (ESR1) (AID 2283777)
Summary of the method: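 Transient MRTU transfection, HepG2 (human liver); 24 h dosing, 3 nM 6α-fluorotestosterone co-added; RNA → RT-PCR → 6-FAM labeling → CE; upward activity vs DMSO.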

[13] = tested on: zebrafish Estrogen Receptor (ESR2A), gene 317734; assay: ATG_zfER2a_XSP1: Attagene TRANS-FACTORIAL Multi-Species (XSP1) HepG2 Assay for zebrafish Estrogen Receptor (ESR2A) (AID 2283778)
Summary of the method: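 Transient transfection of HepG2 (human liver) with MRTU constructs; chemical dosing for 24 h; medium contained 3 nM 6-alpha-fluorotestosterone to partly stimulate AR. RT-PCR/CE fluorescence of reporter transcripts; positive direction vs DMSO.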

[14] = tested on: turtle Estrogen Receptor (ESR1), gene 101933533; assay: ATG_trERa_XSP1: Attagene TRANS-FACTORIAL Multi-Species (XSP1) HepG2 Assay for turtle Estrogen Receptor (ESR1) (AID 2283781)
Summary of the method: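 Transfect HepG2 with reporter units → dose chemical 24 h (medium has 3 nM 6-alpha-fluorotestosterone) → isolate RNA, RT-PCR → FAM primer extension, HpaI digest → capillary electrophoresis; gain of signal vs DMSO.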

[15] = STM_H9_NormalizedViability: Cytotoxicity Assessment at 120 hours in the Stemina devTOX quickPredict H9 human embryonic stem cell (hESC)-based Assay (AID 2283784)
Summary of the method: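 CellTiter-Fluor RFU, background-subtracted, expressed relative to 0.1% DMSO neutral control by plate. Pluripotent H9 cells; treatment with daily re-dosing. Plates carried 1uM methotrexate (positive) and 5 nM methotrexate (negative) references.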

[16] = ArunA_NOG_NeuriteLength: ArunA Biomedical's Neurite Outgrowth (NOG) Assay for Neurite Length (AID 2283757)
Summary of the method: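 Total neurite length per neuron, from traced βIII-tubulin-labelled processes longer than 10 um on viable Hoechst-gated cells, was scored as decrease from DMSO. Cells were hESC (H9)-derived neurons given 48 h chemical exposure immediately after seeding.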

[17] = ArunA_NOG_NeuritesPerNeuron: ArunA Biomedical's Neurite Outgrowth (NOG) Assay for Neurites Per Neuron (AID 2283758)
Summary of the method: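 Differentiated human H9-derived neurons exposed to chemicals for 48 h from seeding, then stained with Hoechst and βIII-tubulin/DyLight 488. Automated imaging counted neurites (processes >10 um) per valid neuron; loss of signal versus DMSO scored.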

[18] = tested on: chicken Androgen Receptor (AR), gene 422165; assay: ATG_chAR_XSP1: Attagene TRANS-FACTORIAL Multi-Species (XSP1) HepG2 Assay for chicken Androgen Receptor (AR) (AID 2283768)
Summary of the method: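 Reporter mRNA read by RT-PCR with fluorescent labelling and capillary electrophoresis 24 h after chemical dosing of transiently transfected HepG2 cells. Chicken AR-Gal4 chimera, partially stimulated with 3 nM 6-alpha-fluorotestosterone; activity fitted upward relative to DMSO.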

[19] = tested on: turtle Androgen Receptor (AR), gene 101947425; assay: ATG_trAR_XSP1: Attagene TRANS-FACTORIAL Multi-Species (XSP1) HepG2 Assay for turtle Androgen Receptor (AR) (AID 2283786)
Summary of the method: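 Partial androgen stimulation is provided by 3 nM 6-alpha-fluorotestosterone in a multi-species trans-factorial panel expressing a turtle AR–GAL4 fusion in HepG2. After 24 h, reporter mRNA is measured by RT-PCR and capillary electrophoresis and fitted upward against DMSO.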

Measured: AC50

Chain of chicken Estrogen Receptor (ESR1), ESR1 (gene 396099) (P06212 whole entry, looked up, the tested form may be a part): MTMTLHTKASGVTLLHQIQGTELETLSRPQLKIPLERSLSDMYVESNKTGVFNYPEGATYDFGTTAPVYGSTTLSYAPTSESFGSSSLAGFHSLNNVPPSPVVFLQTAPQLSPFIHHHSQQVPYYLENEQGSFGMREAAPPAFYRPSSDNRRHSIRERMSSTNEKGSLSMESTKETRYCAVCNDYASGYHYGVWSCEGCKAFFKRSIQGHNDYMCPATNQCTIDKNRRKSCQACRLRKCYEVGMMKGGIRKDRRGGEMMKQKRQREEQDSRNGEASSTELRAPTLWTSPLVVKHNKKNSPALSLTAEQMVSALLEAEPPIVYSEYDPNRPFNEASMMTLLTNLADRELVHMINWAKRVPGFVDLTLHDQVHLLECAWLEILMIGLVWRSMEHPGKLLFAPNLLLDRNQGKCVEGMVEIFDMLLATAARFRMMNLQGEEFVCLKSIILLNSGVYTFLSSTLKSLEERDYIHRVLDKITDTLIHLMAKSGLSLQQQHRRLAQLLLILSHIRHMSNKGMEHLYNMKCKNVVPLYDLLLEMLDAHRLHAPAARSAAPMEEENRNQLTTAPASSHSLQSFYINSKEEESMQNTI
Chain of zebrafish Estrogen Receptor (ESR1), esr1 (gene 259252) (P57717 whole entry, looked up, the tested form may be a part): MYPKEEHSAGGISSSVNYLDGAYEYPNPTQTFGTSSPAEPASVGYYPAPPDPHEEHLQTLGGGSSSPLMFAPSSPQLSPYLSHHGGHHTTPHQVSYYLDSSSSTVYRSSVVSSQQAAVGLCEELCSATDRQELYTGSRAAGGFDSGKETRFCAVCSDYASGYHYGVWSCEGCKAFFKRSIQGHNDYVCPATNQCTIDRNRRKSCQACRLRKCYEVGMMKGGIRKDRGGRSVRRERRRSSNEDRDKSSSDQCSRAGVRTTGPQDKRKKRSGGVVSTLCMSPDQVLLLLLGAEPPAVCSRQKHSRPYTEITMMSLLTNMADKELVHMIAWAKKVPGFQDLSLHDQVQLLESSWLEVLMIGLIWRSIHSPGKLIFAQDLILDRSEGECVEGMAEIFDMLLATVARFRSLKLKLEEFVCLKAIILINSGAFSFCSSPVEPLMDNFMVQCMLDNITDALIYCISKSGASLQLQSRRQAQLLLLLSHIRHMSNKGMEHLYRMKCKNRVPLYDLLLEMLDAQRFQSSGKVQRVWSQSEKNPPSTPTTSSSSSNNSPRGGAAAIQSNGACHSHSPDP

S=C1NCCN1
inactive: [1] | [2] | [3] | [4] | [5] | [6]

CCCOCC(=Nc1ccc(Cl)cc1C(F)(F)F)n1ccnc1
active: [10] 2.94 µM | [4] 22.7 µM | [5] 6 µM | [6] 23.1 µM
inactive: [7] | [8] | [9] | [11]

CCOP(=S)(OCC)Oc1ccc2c(C)c(Cl)c(=O)oc2c1
active: [9] 44.6 µM | [10] 34.6 µM | [5] 31 µM
inactive: [4] | [12] | [13] | [11] | [14]

CCCCOC(=O)c1ccccc1C(=O)O
inactive: [4] | [5] | [6]

CC1(C(=O)Nc2ccc(O)c(Cl)c2Cl)CCCCC1
active: [4] 64.9 µM | [5] 50 µM

CCOP(=S)(Oc1cnc(C(C)(C)C)nc1)OC(C)C (centres undefined)
active: [4] 46.3 µM | [5] 50 µM | [6] 81.4 µM

CC(=NC#N)N(C)Cc1ccc(Cl)nc1
inactive: [4] | [5] | [6]

CCOC(=O)CC(SP(=O)(OC)OC)C(=O)OCC (centres undefined)
inactive: [4] | [5] | [6]

O=[N+]([O-])c1cc(C(F)(F)F)c(Cl)c([N+](=O)[O-])c1Nc1ncc(C(F)(F)F)cc1Cl
active: [4] 8.38 µM | [5] 10.6 µM | [6] 3.24 µM | [15] 16.3 µM
inactive: [1] | [2]

CCc1cnc(C2=NC(C)(C(C)C)C(=O)N2)c(C(=O)O)c1 (centres undefined)
inactive: [4] | [5]

CNC(=O)ON=C(C)SC
inactive: [4] | [5] | [6]

CCOP(=S)(OCC)Oc1ccc([N+](=O)[O-])cc1
inactive: [4] | [5] | [6]

Cc1cc(C2CC2)nc(Nc2ccccc2)n1
active: [4] 75.6 µM | [5] 64.2 µM | [6] 77.3 µM

CCCCN(CC)c1c([N+](=O)[O-])cc(C(F)(F)F)cc1[N+](=O)[O-]
active: [4] 60.9 µM | [5] 43.8 µM

COP(=O)(OC)C(O)C(Cl)(Cl)Cl (centres undefined)
inactive: [4]
active: [5] 50 µM | [6] 76.5 µM

COc1ccc(C(=CC(=O)N2CCOCC2)c2ccc(Cl)cc2)cc1OC
active: [5] 15.2 µM
inactive: [4] | [6]

COP(=O)(NC(C)=O)SC (centres undefined)
inactive: [4] | [5] | [6]

CC[C@H](C)[C@H]1O[C@]2(C=C[C@@H]1C)C[C@@H]1C[C@@H](C/C=C(\C)[C@@H](O[C@H]3C[C@H](OC)[C@@H](O[C@H]4C[C@H](OC)[C@@H](NC)[C@H](C)O4)[C@H](C)O3)[C@@H](C)/C=C/C=C3\CO[C@@H]4[C@H](O)C(C)=C[C@@H](C(=O)O1)[C@]34O)O2
active: [4] 0.874 µM | [5] 1.34 µM | [6] 1.82 µM

C#CCC1=C(C)C(OC(=O)C2C(C=C(C)C)C2(C)C)CC1=O (centres undefined)
active: [9] 25.3 µM | [10] 23.4 µM | [4] 67.2 µM | [5] 49.8 µM | [6] 49.8 µM

CCc1cccc(CC)c1N(COC)C(=O)CCl
active: [4] 50 µM | [5] 50 µM
inactive: [6]

CN(C)[C@@H]1C(=O)C(C(N)=O)=C(O)[C@@]2(O)C(=O)C3=C(O)c4c(O)cccc4[C@@](C)(O)[C@H]3[C@H](O)[C@@H]12
active: [1] 50 µM | [2] 44.7 µM | [16] 78.6 µM | [17] 83.4 µM | [3] 89.6 µM | [4] 50 µM | [5] 50 µM | [15] 50 µM

CCc1cccc(C)c1N(C(=O)CCl)C(C)COC (centres undefined)
inactive: [7] | [8] | [4] | [5] | [13] | [6]
active: [9] 35.8 µM | [10] 48.9 µM | [12] 3.42 µM | [11] 9.46 µM | [14] 17.4 µM

O=C(O)c1cc(Oc2ccc(C(F)(F)F)cc2Cl)ccc1[N+](=O)[O-]
active: [4] 50 µM
inactive: [5] | [6]

CCCCSP(=O)(SCCCC)SCCCC
active: [4] 78.1 µM | [5] 67.1 µM | [6] 71.4 µM

CCOP(=O)(NC(C)C)Oc1ccc(SC)c(C)c1 (centres undefined)
active: [4] 9.92 µM | [5] 32.7 µM

CCCSP(=O)(OCC)Oc1ccc(Br)cc1Cl (centres undefined)
inactive: [4] | [5]
active: [6] 38.6 µM

CCOC(=O)COc1cc(-c2nn(C)c(OC(F)F)c2Cl)c(F)cc1Cl
inactive: [4] | [6]
active: [5] 16.6 µM

C#CC(C)(C)NC(=O)c1cc(Cl)cc(Cl)c1
inactive: [8] | [4] | [12] | [13] | [19]
active: [18] 26.4 µM | [9] 52.6 µM | [10] 56.3 µM | [5] 26.4 µM | [11] 50 µM | [14] 64.3 µM
